About 31,000 (8.9%) of roughly 350,000 compounds were called active. Not shown: some 15% with an inconclusive outcome. Calls follow the shape of the dose curve; as a rule, active = well fitted inhibition curve with a large enough effect; inconclusive = small, poorly fitted or top-dose-only effect; inactive = no such curve, though single readings can be large or run the other way. The sample as a whole holds a higher share of actives than the screen did. Some compounds were tested as several samples or in several runs, with calls that do not always agree.
target: Histone-lysine N-methyltransferase EHMT2 (Homo sapiens) (UniProt Q96KQ7); test: qHTS Assay for Inhibitors of Histone Lysine Methyltransferase G9a; conditions: G9a H3K9 monomethylation, AlphaScreen, 2 h; series mostly up to 59 µM; activity, negative = inhibition: at the top concentration; also: nearly all actives have a fitted effect of over 75% in size
In short: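 AlphaScreen detection with an anti-monomethyl H3K9 antibody quantified product after a 2 h room-temperature reaction containing 500 nM biotinylated H3K9 peptide, 20 µM SAM and 20 nM enzyme, which had been preincubated 15 min with compound.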
% is scaled to controls: 0 for no effect and ±100 for the full control effect; potency is read from the fitted curve at half-maximal effect.

Sequence of Histone-lysine N-methyltransferase EHMT2 (Homo sapiens) (Q96KQ7 913-1193 limits assumed): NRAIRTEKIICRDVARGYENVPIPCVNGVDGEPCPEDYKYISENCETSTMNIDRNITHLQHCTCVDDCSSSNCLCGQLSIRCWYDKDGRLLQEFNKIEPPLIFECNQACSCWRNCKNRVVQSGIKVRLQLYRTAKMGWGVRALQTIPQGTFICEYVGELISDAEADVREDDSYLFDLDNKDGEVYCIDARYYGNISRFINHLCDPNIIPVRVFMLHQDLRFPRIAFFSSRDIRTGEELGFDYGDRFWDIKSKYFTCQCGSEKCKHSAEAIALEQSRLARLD

SMILES | activity, negative = inhibition | Potency
Cc1nc(-c2ccc(F)cc2)c(CC(=O)N(C)CC(=O)Nc2c(C)cccc2C)s1 | -12% [at 102 µM] (inactive) | 
CC(C)OCCCn1c(SCC(=O)c2ccccc2)nc2c(sc3ccccc32)c1=O | -2.03% (inactive) | 
Cn1nc(-c2ccccc2)c(-c2ccccc2)c(C(=O)Nc2ccc(S(N)(=O)=O)cc2)c1=O | -38.6% (inactive) | 
CCOC(=O)C1=C(c2ccccc2)NC(=S)NC1c1ccc(Cl)cc1 (configuration not stated) | -11.4% [at 12.7 µM] (inactive) | 
O=C(NC1CC(=O)N(c2ccc(F)cc2)C1)C1CCCCC1 (configuration not stated) | 1.91% (inactive) | 
O=S(=O)(Oc1ccccc1C(=S)N1CCOCC1)c1ccc(Cl)cc1 |  | 31.6 µM (active)
O=P(O)(CP(=O)(c1ccccc1)c1ccccc1)c1ccccc1O |  | 50.1 µM (active)
CCCC1=Nc2cc(C(=O)NCCN3CCCC3)ccc2Sc2ccccc21 |  | 79.4 µM (active)
CCC(=O)Nc1cccc(NC(=O)CSc2nnc(-c3ccc(NS(C)(=O)=O)cc3)n2C)c1 | -1.1% (inactive) | 
CN(CC(=O)NCC(c1ccccc1)N1CCCC1)S(=O)(=O)c1ccc(Cl)cc1 (configuration not stated) | -5.36% [at 12.7 µM] (inactive) | 
O=C(COc1ccc(Cl)cc1)Nc1ccc2oc(=O)ccc2c1 | 14.1% [at 102 µM] (inactive) | 
O=C(CSc1nnc(-c2ccco2)n1-c1ccccc1)NCCc1ccccc1 | 21.7% (inactive) | 
CCNC(=O)N1CCCC(C(=O)c2ccc(-c3ccccc3)cc2)C1 (configuration not stated) | 51.8% [at 102 µM] (inactive) | 
COc1cccc(N2CC(NS(=O)(=O)c3cccs3)CC2=O)c1 (configuration not stated) | 4.26% [at 102 µM] (inactive) | 
COc1ccc(C(=O)c2c3ccc([N+](=O)[O-])cc3[n+]([O-])n2CCCN)cc1 | -22.2% [at 2.33 µM] (inactive) | 
O=C(O)c1ccccc1NC(=S)NC(NC(=O)c1ccccc1[N+](=O)[O-])C(Cl)(Cl)Cl (configuration not stated) |  | 12.6 µM (active)
COc1ccc(C)cc1NC(=O)CCS(=O)(=O)c1cccc2nonc12 | -1.53% [at 102 µM] (inactive) | 
O=C(COC(=O)CCOc1ccccc1)Nc1cc(S(=O)(=O)N2CCCCC2)ccc1Cl | 4.58% [at 2.33 µM] (inactive) | 
O=C(O)CC1S/C(=N\N=C/c2ccccc2O)N(c2ccc(O)cc2)C1=O (configuration not stated) | 31.1% (inactive) | 
O=C(COc1ccccc1F)NNC(=O)c1ccc(N2CCCCC2)c([N+](=O)[O-])c1 | -36.2% (inactive) | 
O=C(Nc1ncc([N+](=O)[O-])s1)C1COc2ccccc2O1 (configuration not stated) | -2.98% [at 12.7 µM] (inactive) | 
O=c1[nH][nH]c(=O)c2cc(N3CCCC3)ccc12 | -1.28% [at 102 µM] (inactive) | 
O=C1Nc2ccc(Br)cc2/C1=N/N=C/C1=C(N2CCOCC2)C(=C\c2ccccc2)/CC1 |  | 12.6 µM (active)

SMILES | activity, negative = inhibition | Potency
COc1ccc(C)cc1NC(=O)c1cc(-c2ccccc2)nc2c1cnn2C(C)C | 0.616% [at 12.7 µM] (inactive) | 
O=C(Nc1ccc2oc(-c3ccc(O)c(Br)c3)nc2c1)c1cc2ccccc2o1 | 3.9% (inactive) | 
CC(=O)Nc1ccc(S(=O)(=O)N2CCn3cccc3C2C)cc1 (configuration not stated) | -104% [at 12.7 µM] (inactive) | 
COc1ccc(-n2c(C)nc3c(cnn3-c3ccc(F)cc3)c2=O)cc1 | 0.269% (inactive) | 
CC(=O)c1ccc(Cc2ncc(C(F)(F)F)cc2Cl)s1 | -41.4% (inactive) | 
Cc1ccccc1-n1nc(C)c2cc(C(=O)NC3CC3)sc21 |  | 79.4 µM (active)
O=C(COC(=O)CNC(=O)C1CCCCC1)NCc1ccccc1 | 3.72% [at 12.7 µM] (inactive) | 
Cc1cc(C)c[n+](-c2nc3ccccc3nc2[N-]S(=O)(=O)c2cccs2)c1 | 17.1% (inactive) | 
COCCNC(=O)c1ccc(S(=O)(=O)c2ccc(Cl)cc2)c(NC(C)=O)c1 | -9.66% [at 102 µM] (inactive) | 
Cc1ccc(-c2csc(NC(=O)c3cnccn3)n2)cc1C | -3.35% (inactive) | 
COc1ccc2nc(Nc3nc(-c4cc5ccccc5oc4=O)cs3)sc2c1 | 22.6% (inactive) | 
Cc1ccc2c(c1)N(C(=O)Nc1ccc(Br)cc1F)CCO2 | -22.5% (inactive) | 
Cc1cccc2c(=O)cc(CSc3ccccc3NC(=O)C(C)C)[nH]c12 | -21.4% (inactive) | 
Cc1n[nH]c(=S)n1/N=C/c1ccc(Br)o1 |  | 3.16 µM (active)
CCN(CC)S(=O)(=O)c1ccc(CNC(=O)CN2C(=O)NC3(CCc4ccccc43)C2=O)cc1 (configuration not stated) |  | 28.2 µM (active)
Cc1ccc2c(=O)c(C(=O)c3cccc(Cl)c3)cn(CC(=O)NCc3ccccc3)c2n1 | 4.96% (inactive) | 
CC(C)(C)NCC(O)COc1cccc2[nH]c(=O)[nH]c12 (configuration not stated) | 21.7% [at 12.7 µM] (inactive) | 1.12 µM (active)
c1n[nH]c(NCc2ccc3c(c2)OCO3)n1 | -1.38% (inactive) | 
CCN(CC(=O)NCc1cccs1)C(=O)/C=C/c1ccc(C)cc1 | 9.99% [at 12.7 µM] (inactive) | 
O=C(O)/C=C/c1cn(-c2ccccc2)nc1-c1cccs1 | -5.58% [at 102 µM] (inactive) | 
O=C(c1ccncc1)N1CCN(S(=O)(=O)c2cc(C(F)(F)F)cc(C(F)(F)F)c2)CC1 | -49.9% (inactive) | 
CCCCNC(=O)Cn1nc(C)c(S(=O)(=O)N2CCOCC2)c1C | 8.75% [at 12.7 µM] (inactive) | 
CCn1c(SCC(=O)Nc2nc(C)cs2)nnc1C(C)NC(=O)c1ccccc1 (configuration not stated) | 15.6% (inactive) | 
